Assay results reported in PubChem BioAssay (Tox21).
“And” between values parts separate entries of the source, which are not always exact repeats. Equal entries are not always repeated. Records with an inconclusive call do not appear. The source made the active and inactive calls. Unless noted, the call rests on the fitted dose curve; in most records, active means well fitted curve in the direction sought with a large enough effect in the repeat runs; inconclusive means weak or mixed curves; inactive means no such curve, though single readings can be large; an effect the other way counts as inactive or inconclusive.

Experiments:
[1] = qHTS assay to identify aromatase inhibitors - cell viability counter screen (AID 743084);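 further: cells stimulated with testosterone during compound exposure; nearly all actives have a fitted effect of over 55% in size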; further: potency means the concentration at half of the fitted maximal effect
[2] = biological target: Aryl hydrocarbon receptor (Homo sapiens) (UniProt P35869); assay: qHTS assay to identify small molecule that activate the aryl hydrocarbon receptor (AhR) signaling pathway (AID 743085);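 further: HG2L7.5c1 human HepG2 liver cells with stably integrated DRE-driven firefly reporter; series mostly up to about 70 µM; nearly all actives have a fitted effect of over 15% in size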
How it was run: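 Stably transfected human liver carcinoma cells (HG2L7.5c1; 20 DRE-firefly luciferase) were incubated 5 h, dosed, and kept 24 h at 37C. Agonism was scored from increased luciferase luminescence.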

[3] = qHTS assay to identify small molecule that activate the aryl hydrocarbon receptor (AhR) signaling pathway - cell viability counter screen (AID 743086); further: nearly all actives have a fitted effect of over 45% in size; further: potency means the concentration at half of the fitted maximal effect
How it was run: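 HepG2-AhR-luc (HG2L7.5c1) cells, 4000/well, were preincubated 5 h at 37C, exposed to compound in qHTS format for 24 hr at 37C, then given CellTiter-Fluor for 30 min; viability was read as fluorescence in the reporter wells.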

[4] = biological target: Peroxisome proliferator-activated receptor gamma (Homo sapiens) (UniProt P37231); assay: qHTS assay to identify small molecule agonists of the peroxisome proliferator-activated receptor gamma (PPARg) signaling pathway (AID 743094; active means well fitted activation curve with a large enough effect in the signal ratio in the repeat runs, not every such curve was filed as active; the % refers to the signal ratio)
How it was run: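 GeneBLAzer PPARg UAS-bla HEK293H cells carrying a stably integrated beta-lactamase reporter were pre-incubated 5 h at 37C, then exposed to compounds in DMSO for 17 h at 37C; LiveBLAzer B/G FRET substrate was added for 1 h at room temperature and fluorescence read.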

[5] = qHTS assay to identify small molecule antagonists of the peroxisome proliferator-activated receptor gamma (PPARg) signaling pathway - cell viability counter screen (AID 743194); further: nearly all actives have a fitted effect of over 55% in size
How it was run: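 PPARg-UAS-bla HEK293H cells were plated, rested 5 h at 37 C, then treated with compounds plus rosiglitazone (50 nM final) for 17 h at 37 C; viability was then read by CellTiter-Glo luminescence after 30 min at room temperature.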

[6] = qHTS assay for small molecule agonists of the antioxidant response element (ARE) signaling pathway (AID 743202; active means well fitted activation curve with a large enough effect in the signal ratio in the repeat runs, not every such curve was filed as active; the % refers to the signal ratio)
How it was run: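 Compounds delivered in DMSO to ARE-bla HepG2 cells (2,000 cells/well, pre-incubated 5 h) and left 16 h at 37 C. LiveBLAzer B/G FRET substrate then added for 2 h at RT before fluorescence reading.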

[7] = qHTS assay for small molecule agonists of the antioxidant response element (ARE) signaling pathway - cell viability counter screen (AID 743203; calls by dose curve; further: nearly all actives have a fitted effect of over 55% in size)
How it was run: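 CellSensor ARE-bla HepG2 cells, 2,000 per well, rested 5 hrs at 37C/5% CO2, then exposed to compound in DMSO for 16 hrs; viability read as CellTiter-Glo luminescence after 30 min at room temperature, in the reporter wells.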

[8] = qHTS assay for small molecule activators of the heat shock response signaling pathway (AID 743210; active means well fitted activation curve with a large enough effect in the signal ratio in the repeat runs, with a control signal flat, not every such curve was filed as active; the % refers to the signal ratio;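 further: HeLa cells with beta-lactamase reporter driven by heat shock elements; series mostly up to about 63 µM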)
How it was run: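 Reporter gene assay: HeLa cells stably bearing an HSE-bla construct, compound treatment 5 h at 37 C, LiveBLAzer substrate 2.5 h at RT, fluorescence intensity.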

[9] = qHTS assay to identify small molecule agonists of the peroxisome proliferator-activated receptor delta (PPARd) signaling pathway - cell viability counter screen (AID 743211); further: nearly all actives have a fitted effect of over 55% in size
How it was run: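 In the same wells used for beta-lactamase reporter measurement, cytotoxicity is scored by CellTiter-Glo. HEK293H PPARd-bla cells receive compound for 17 h at 37C following a 5 h settling period.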

[10] = biological target: Peroxisome proliferator-activated receptor delta (Homo sapiens) (UniProt Q03181); assay: qHTS assay to identify small molecule agonists of the peroxisome proliferator-activated receptor delta (PPARd) signaling pathway (AID 743212; calls by dose curve)
How it was run: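 A PPARd-bla HEK293H line with beta-lactamase under an Upstream Activator Sequence is treated with compounds at 37 C. Substrate loading for 2 h at room temperature precedes the fluorescence measurement.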

[11] = qHTS assay to identify small molecule antagonists of the peroxisome proliferator-activated receptor delta (PPARd) signaling pathway - cell viability counter screen (AID 743213); further: nearly all actives have a fitted effect of over 50% in size
How it was run: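 Same-well viability: cells pre-incubated 5 h, dosed with compound plus 300 nM L165041, kept 17 h at 37 C, FRET substrate 2 h RT, then CellTiter-Glo 30 min RT and luminescence.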

[12] = biological target: Peroxisome proliferator-activated receptor delta (Homo sapiens) (UniProt Q03181); assay: qHTS assay to identify small molecule antagonists of the peroxisome proliferator-activated receptor delta (PPARd) signaling pathway (AID 743215; active means well fitted inhibition curve with a large enough effect in the signal ratio in the repeat runs, not every such curve was filed as active; the % refers to the signal ratio;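 further: cells stimulated with agonist L165041 at 300 nM final during compound exposure; series mostly up to about 62 µM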)
How it was run: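 PPARd UAS-bla HEK293H cells were pre-incubated 5 h at 37 C, then given test compounds in DMSO plus agonist L165041 (300 nM final). After 17 h at 37 C, beta-lactamase FRET substrate was added; fluorescence read after 2 h at room temperature.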

[13] = biological target: Bile acid receptor (Homo sapiens) (UniProt Q96RI1); assay: qHTS assay to identify small molecule antagonists of the farnesoid-X-receptor (FXR) signaling pathway (AID 743217; active means well fitted inhibition curve with a large enough effect in the signal ratio in the repeat runs, not every such curve was filed as active; the % refers to the signal ratio)
How it was run: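 FXR-UAS-bla HEK 293T cells pre-incubated 5 h at 37 °C, then exposed to compounds with chenodeoxycholic acid (50 uM final) for 16 h at 37 °C. Beta-lactamase reporter read by LiveBLAzer B/G FRET substrate fluorescence after 2 h at room temperature.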

[14] = qHTS assay to identify small molecule agonists of the farnesoid-X-receptor (FXR) signaling pathway - cell viability counter screen (AID 743218); further: nearly all actives have a fitted effect of over 45% in size
How it was run: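 FXR-UAS-bla HEK 293T cells, plated 5 h at 37 C, were exposed to compounds for 16 h at 37 C. CellTiter-Glo was then added to the same wells as the bla readout; luminescence read after 30 min at room temperature.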

[15] = qHTS assay to identify small molecule antagonists of the farnesoid-X-receptor (FXR) signaling pathway - cell viability counter screen (AID 743221; active means well fitted cell-killing curve with a large enough effect in the repeat runs, not every such curve was filed as active; further: nearly all actives have a fitted effect of over 50% in size)
How it was run: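 Here viability was scored by luminescence after CellTiter-Glo addition to wells already read for beta-lactamase. Prior treatment: compound plus CDCA (50 uM final), 16 h, 37 C, HEK 293T FXR-bla cells.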

[16] = biological target: Vitamin D3 receptor (Homo sapiens) (UniProt P11473); assay: qHTS assay to identify small molecule agonists of the vitamin D receptor (VDR) signaling pathway (AID 743222; calls by dose curve)
How it was run: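 VDR-bla cells were plated 4 h at 37C/5% CO2, then exposed to compounds in DMSO for 16 h. After LiveBLAzer B/G FRET substrate addition and 2 h at room temperature, beta-lactamase reporter fluorescence was read.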

[17] = biological target: Vitamin D3 receptor (Homo sapiens) (UniProt P11473); assay: qHTS assay to identify small molecule antagonists of the vitamin D receptor (VDR) signaling pathway (AID 743223; active means well fitted inhibition curve with a large enough effect in the signal ratio in the repeat runs, not every such curve was filed as active; the % refers to the signal ratio)
How it was run: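 Inhibition of agonist-driven VDR signalling is scored in VDR-bla cells: 3 nM final 1alpha,25-dihydroxyvitamin D3 plus compound, 16 h at 37C, then beta-lactamase detection by FRET substrate fluorescence after 2 h.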

[18] = qHTS assay for small molecule activators of the heat shock response signaling pathway - cell viability counter screen (AID 743209); further: nearly all actives have a fitted effect of over 50% in size
How it was run: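 CellSensor HSE-bla HeLa cells, plated overnight at 37 C/5% CO2, were exposed to compounds in DMSO for 5 h at 37 C. Viability was then read in the same wells by CellTiter-Glo luminescence after 30 min at room temperature.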

[19] = biological target: Peroxisome proliferator-activated receptor gamma (Homo sapiens) (UniProt P37231); assay: qHTS assay to identify small molecule antagonists of the peroxisome proliferator-activated receptor gamma (PPARg) signaling pathway (AID 743191; calls by dose curve; further: series mostly up to about 63 µM; nearly all actives have a fitted effect of over 30% in size)
How it was run: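 GeneBLAzer PPARg UAS-bla HEK293H cells carrying a UAS-driven beta-lactamase reporter were plated at 3000 cells/well, preincubated 5 h at 37C, then given compound for 17 h at 37C; LiveBLAzer B/G FRET substrate was read after 1 h at room temperature.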

[20] = biological target: Bile acid receptor (Homo sapiens) (UniProt Q96RI1); assay: qHTS assay to identify small molecule agonists of the farnesoid-X-receptor (FXR) signaling pathway (AID 743220; active means well fitted activation curve with a large enough effect in the signal ratio in the repeat runs, not every such curve was filed as active; the % refers to the signal ratio)
How it was run: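 Beta-lactamase reporter under UAS control in GeneBLAzer FXR HEK 293T cells (5000/well) measured with LiveBLAzer FRET substrate after 2 h at room temperature. Compound exposure lasted 16 h at 37C.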

Measured: Potency

Sequence of Peroxisome proliferator-activated receptor delta (Homo sapiens) (Q03181 whole entry, looked up): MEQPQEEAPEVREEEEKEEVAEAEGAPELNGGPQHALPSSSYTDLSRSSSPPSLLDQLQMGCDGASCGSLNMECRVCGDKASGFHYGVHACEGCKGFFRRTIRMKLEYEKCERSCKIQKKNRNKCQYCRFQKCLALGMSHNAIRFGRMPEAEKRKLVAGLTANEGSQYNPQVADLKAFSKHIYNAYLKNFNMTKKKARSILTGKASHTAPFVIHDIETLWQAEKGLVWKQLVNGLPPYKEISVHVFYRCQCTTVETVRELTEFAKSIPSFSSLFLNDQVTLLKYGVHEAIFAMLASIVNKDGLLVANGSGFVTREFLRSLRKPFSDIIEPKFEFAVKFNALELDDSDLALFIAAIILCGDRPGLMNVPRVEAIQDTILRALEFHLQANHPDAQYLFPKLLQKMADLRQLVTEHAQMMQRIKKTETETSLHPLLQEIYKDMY
Sequence of Bile acid receptor (Homo sapiens) (Q96RI1 whole entry, looked up): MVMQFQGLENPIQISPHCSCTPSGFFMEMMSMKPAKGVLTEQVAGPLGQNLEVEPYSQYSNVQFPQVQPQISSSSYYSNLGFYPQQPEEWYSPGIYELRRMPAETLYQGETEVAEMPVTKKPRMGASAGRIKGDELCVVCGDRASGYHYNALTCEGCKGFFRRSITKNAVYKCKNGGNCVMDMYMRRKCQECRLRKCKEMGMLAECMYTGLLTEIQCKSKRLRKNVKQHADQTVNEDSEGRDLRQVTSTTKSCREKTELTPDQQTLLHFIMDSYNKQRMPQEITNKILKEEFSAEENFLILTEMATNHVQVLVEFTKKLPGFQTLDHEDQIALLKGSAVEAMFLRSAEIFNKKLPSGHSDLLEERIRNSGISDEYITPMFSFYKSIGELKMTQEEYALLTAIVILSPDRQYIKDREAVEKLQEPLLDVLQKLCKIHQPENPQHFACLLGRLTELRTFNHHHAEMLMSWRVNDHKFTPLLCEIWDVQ
Sequence of Vitamin D3 receptor (Homo sapiens) (P11473 whole entry, looked up): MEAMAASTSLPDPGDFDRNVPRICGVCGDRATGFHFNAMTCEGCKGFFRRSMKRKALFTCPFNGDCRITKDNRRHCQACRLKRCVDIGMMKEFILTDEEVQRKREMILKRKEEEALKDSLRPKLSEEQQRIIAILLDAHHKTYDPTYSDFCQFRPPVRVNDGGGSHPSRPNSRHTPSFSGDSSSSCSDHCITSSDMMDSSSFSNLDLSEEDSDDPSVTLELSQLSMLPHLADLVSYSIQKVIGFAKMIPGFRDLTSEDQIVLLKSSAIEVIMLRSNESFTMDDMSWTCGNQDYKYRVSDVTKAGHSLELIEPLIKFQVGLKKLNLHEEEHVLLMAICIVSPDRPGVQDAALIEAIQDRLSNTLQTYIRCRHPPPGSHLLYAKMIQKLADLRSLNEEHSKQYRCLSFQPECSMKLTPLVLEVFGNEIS
Sequence of Aryl hydrocarbon receptor (Homo sapiens) (P35869 whole entry, looked up): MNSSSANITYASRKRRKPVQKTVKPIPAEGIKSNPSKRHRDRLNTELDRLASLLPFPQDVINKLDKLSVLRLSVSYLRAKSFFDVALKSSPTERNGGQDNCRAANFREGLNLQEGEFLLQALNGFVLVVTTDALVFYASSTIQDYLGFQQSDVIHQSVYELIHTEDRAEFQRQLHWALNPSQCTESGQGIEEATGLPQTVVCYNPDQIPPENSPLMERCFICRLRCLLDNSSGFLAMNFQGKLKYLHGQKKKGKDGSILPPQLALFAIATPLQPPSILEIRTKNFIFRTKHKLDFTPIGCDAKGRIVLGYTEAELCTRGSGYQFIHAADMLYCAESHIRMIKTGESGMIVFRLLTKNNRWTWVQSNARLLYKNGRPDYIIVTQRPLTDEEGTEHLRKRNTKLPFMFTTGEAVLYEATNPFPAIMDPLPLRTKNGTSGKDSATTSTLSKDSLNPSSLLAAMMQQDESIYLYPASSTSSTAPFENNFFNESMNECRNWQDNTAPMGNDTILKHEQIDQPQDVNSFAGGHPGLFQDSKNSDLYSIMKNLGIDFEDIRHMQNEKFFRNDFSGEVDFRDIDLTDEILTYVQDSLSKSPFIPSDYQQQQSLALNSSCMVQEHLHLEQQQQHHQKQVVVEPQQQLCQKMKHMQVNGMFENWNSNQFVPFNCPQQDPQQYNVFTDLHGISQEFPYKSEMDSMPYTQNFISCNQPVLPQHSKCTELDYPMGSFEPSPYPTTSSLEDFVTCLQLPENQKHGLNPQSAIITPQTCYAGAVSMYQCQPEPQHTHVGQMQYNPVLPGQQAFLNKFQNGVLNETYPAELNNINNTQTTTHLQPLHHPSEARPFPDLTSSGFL
Sequence of Peroxisome proliferator-activated receptor gamma (Homo sapiens) (P37231 whole entry, looked up): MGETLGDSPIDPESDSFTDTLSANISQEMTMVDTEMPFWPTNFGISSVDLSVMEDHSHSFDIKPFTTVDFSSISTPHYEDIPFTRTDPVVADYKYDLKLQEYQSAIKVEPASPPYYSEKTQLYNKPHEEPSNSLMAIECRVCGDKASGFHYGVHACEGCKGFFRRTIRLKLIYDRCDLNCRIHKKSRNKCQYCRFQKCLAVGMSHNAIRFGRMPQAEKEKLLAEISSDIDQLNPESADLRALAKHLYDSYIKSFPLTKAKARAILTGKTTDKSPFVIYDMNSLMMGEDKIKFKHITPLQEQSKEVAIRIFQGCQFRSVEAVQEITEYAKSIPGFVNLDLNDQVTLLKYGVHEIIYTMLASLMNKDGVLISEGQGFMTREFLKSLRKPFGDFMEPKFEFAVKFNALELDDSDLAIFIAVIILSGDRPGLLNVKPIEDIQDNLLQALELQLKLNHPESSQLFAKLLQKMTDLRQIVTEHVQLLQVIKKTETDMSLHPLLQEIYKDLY

CC12CCC(C(=O)C1=O)C2(C)C (stereo unspecified)
not listed: [17] | [18] | [19] | [20]
inactive: all other assays above

CCCCOCCOC(=O)COc1cc(Cl)c(Cl)cc1Cl
not listed: [4] | [13] | [18] | [19] | [20]
inactive: all other assays above

CC1CCC(CO)CC1 (stereo unspecified)
not listed: [4] | [8] | [13] | [17] | [19] | [20]
inactive: all other assays above

CC(=O)c1cnccn1
not listed: [8] | [18] | [19] | [20]
inactive: all other assays above

O=C1CCCCCCCCCCCCCCO1
not listed: [6] | [8] | [13] | [17] | [19] | [20]
inactive: all other assays above

C=COCC1CCC(COC=C)CC1 (stereo unspecified)
not listed: [8] | [10] | [12] | [13] | [19] | [20]
inactive: all other assays above

CCCCCCCCCC[N+](C)(C)[O-]
not listed: [4] | [6] | [13] | [17] | [18] | [19] | [20]
inactive: all other assays above

CCCc1ncc(C[n+]2ccccc2C)c(N)n1
not listed: [2] | [10] | [11] | [12] | [18] | [20]
inactive: all other assays above

Nc1ccncc1N
not listed: [2] | [11] | [17] | [20]
inactive: all other assays above

CC(=O)O[C@@]12CO[C@@H]1C[C@H](O)[C@@]1(C)C(=O)[C@H](O)C3=C(C)[C@@H](OC(=O)[C@H](O)[C@@H](NC(=O)OC(C)(C)C)c4ccccc4)C[C@@](O)([C@@H](OC(=O)c4ccccc4)[C@H]21)C3(C)C
active: [1] 26.6 µM | [3] 33.5 µM and 26.6 µM
not listed: [2] | [6] | [13] | [17]
inactive: all other assays above

O=C(O)CNC(=O)c1ccccc1
not listed: [3] | [9] | [12] | [13] | [16] | [17] | [19] | [20]
inactive: all other assays above

CC[N+](CC)(CC(=O)Nc1c(C)cccc1C)Cc1ccccc1 (tested in a mixture with another compound)
not listed: [2] | [8] | [10] | [12] | [13] | [16] | [17] | [20]
inactive: all other assays above

CN1CCC(=C2c3ccccc3CCc3cccnc32)CC1
not listed: [3] | [4] | [8] | [13] | [14] | [20]
inactive: all other assays above
